{"source": "the supplement of paper PMC12282887", "test_system": "E. coli BW25113 marRABp lux reporter", "assay": "promoter activity interaction Z-score (Lux/OD deviation from empty-vector control); higher = stronger promoter induction by the compound", "method": "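E. coli BW25113 (wild type or ΔmarA/ΔsoxS/Δrob) carrying pTU175 luxCDABE promoter reporters was grown in LB in 384-well plates at 37°C with each of 94 compounds at 4 two-fold concentrations, in biological duplicates. Luminescence and OD600 were read every 30 min for 12 h and integrated as AUC over 8 h (0-8 h WT, 1-9 h mutants). Lux AUC was divided by OD AUC; the interaction score is the residual of a Huber robust fit of each promoter against the empty-vector control, then Z-transformed per promoter.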", "note": "± gives the standard deviation of the averaged measurements.", "data": [{"smiles": "CO[C@@]12[C@H](COC(N)=O)C3=C(C(=O)C(C)=C(N)C3=O)N1C[C@@H]1N[C@@H]12", "note": "[Mitomycin C]", "values": [{"measurement": "promoter activity interaction Z-score", "setting": "0.063 µg/ml, genetic background: wild type", "result": "-0.000521 ± 0.092"}, {"measurement": "promoter activity interaction Z-score", "setting": "0.063 µg/ml, genetic background: ΔmarA", "result": "-0.0389 ± 0.12"}, {"measurement": "promoter activity interaction Z-score", "setting": "0.063 µg/ml, genetic background: Δrob", "result": "0.174 ± 0.0026"}, {"measurement": "promoter activity interaction Z-score", "setting": "0.063 µg/ml, genetic background: ΔsoxS", "result": "-0.0406 ± 0.22"}, {"measurement": "promoter activity interaction Z-score", "setting": "0.13 µg/ml, genetic background: wild type", "result": "0.0648 ± 0.23"}, {"measurement": "promoter activity interaction Z-score", "setting": "0.13 µg/ml, genetic background: ΔmarA", "result": "0.518 ± 1.1"}, {"measurement": "promoter activity interaction Z-score", "setting": "0.13 µg/ml, genetic background: Δrob", "result": "0.208 ± 0.51"}, {"measurement": "promoter activity interaction Z-score", "setting": "0.13 µg/ml, genetic background: ΔsoxS", "result": "0.0422 ± 0.14"}, {"measurement": "promoter activity interaction Z-score", "setting": "0.25 µg/ml, genetic background: wild type", "result": "0.242 ± 0.24"}, {"measurement": "promoter activity interaction Z-score", "setting": "0.25 µg/ml, genetic background: ΔmarA", "result": "-0.125 ± 0.18"}, {"measurement": "promoter activity interaction Z-score", "setting": "0.25 µg/ml, genetic background: Δrob", "result": "0.258 ± 0.1"}, {"measurement": "promoter activity interaction Z-score", "setting": "0.25 µg/ml, genetic background: ΔsoxS", "result": "-0.121 ± 0.19"}, {"measurement": "promoter activity interaction Z-score", "setting": "0.5 µg/ml, genetic background: wild type", "result": "-0.107 ± 0.17"}, {"measurement": "promoter activity interaction Z-score", "setting": "0.5 µg/ml, genetic background: ΔmarA", "result": "0.219 ± 0.99"}, {"measurement": "promoter activity interaction Z-score", "setting": "0.5 µg/ml, genetic background: Δrob", "result": "-0.172 ± 0.14"}, {"measurement": "promoter activity interaction Z-score", "setting": "0.5 µg/ml, genetic background: ΔsoxS", "result": "-0.177 ± 0.11"}]}, {"smiles": "C[C@]12CC[C@@H]3c4ccc(O)cc4CC[C@H]3[C@@H]1CC[C@@H]2O", "note": "[Estradiol]", "values": [{"measurement": "promoter activity interaction Z-score", "setting": "17 µg/ml, genetic background: wild type", "result": "0.0618 ± 0.2"}, {"measurement": "promoter activity interaction Z-score", "setting": "17 µg/ml, genetic background: ΔmarA", "result": "-0.313 ± 0.021"}, {"measurement": "promoter activity interaction Z-score", "setting": "17 µg/ml, genetic background: Δrob", "result": "-0.258 ± 0.042"}, {"measurement": "promoter activity interaction Z-score", "setting": "17 µg/ml, genetic background: ΔsoxS", "result": "-0.0159 ± 0.095"}, {"measurement": "promoter activity interaction Z-score", "setting": "34 µg/ml, genetic background: wild type", "result": "-0.352 ± 0.0081"}, {"measurement": "promoter activity interaction Z-score", "setting": "34 µg/ml, genetic background: ΔmarA", "result": "-0.312 ± 0.088"}, {"measurement": "promoter activity interaction Z-score", "setting": "34 µg/ml, genetic background: Δrob", "result": "-0.348 ± 0.044"}, {"measurement": "promoter activity interaction Z-score", "setting": "34 µg/ml, genetic background: ΔsoxS", "result": "0.0387 ± 0.037"}, {"measurement": "promoter activity interaction Z-score", "setting": "68.1 µg/ml, genetic background: wild type", "result": "-0.254 ± 0.14"}, {"measurement": "promoter activity interaction Z-score", "setting": "68.1 µg/ml, genetic background: ΔmarA", "result": "-0.263 ± 0.18"}, {"measurement": "promoter activity interaction Z-score", "setting": "68.1 µg/ml, genetic background: Δrob", "result": "-0.158 ± 0.23"}, {"measurement": "promoter activity interaction Z-score", "setting": "68.1 µg/ml, genetic background: ΔsoxS", "result": "-0.162 ± 0.022"}, {"measurement": "promoter activity interaction Z-score", "setting": "136.2 µg/ml, genetic background: wild type", "result": "-0.478 ± 0.16"}, {"measurement": "promoter activity interaction Z-score", "setting": "136.2 µg/ml, genetic background: ΔmarA", "result": "-0.488 ± 0.082"}, {"measurement": "promoter activity interaction Z-score", "setting": "136.2 µg/ml, genetic background: Δrob", "result": "-0.392 ± 0.36"}, {"measurement": "promoter activity interaction Z-score", "setting": "136.2 µg/ml, genetic background: ΔsoxS", "result": "0.155 ± 0.22"}]}, {"smiles": "Nc1ccc(C(=O)O)c(O)c1", "note": "[4-Aminosalicylic acid]", "values": [{"measurement": "promoter activity interaction Z-score", "setting": "19.1 µg/ml, genetic background: wild type", "result": "0.109 ± 0.4"}, {"measurement": "promoter activity interaction Z-score", "setting": "19.1 µg/ml, genetic background: ΔmarA", "result": "0.307 ± 0.0067"}, {"measurement": "promoter activity interaction Z-score", "setting": "19.1 µg/ml, genetic background: Δrob", "result": "0.19 ± 0.12"}, {"measurement": "promoter activity interaction Z-score", "setting": "19.1 µg/ml, genetic background: ΔsoxS", "result": "0.147 ± 0.18"}, {"measurement": "promoter activity interaction Z-score", "setting": "38.3 µg/ml, genetic background: wild type", "result": "0.0516 ± 0.015"}, {"measurement": "promoter activity interaction Z-score", "setting": "38.3 µg/ml, genetic background: ΔmarA", "result": "0.172 ± 0.09"}, {"measurement": "promoter activity interaction Z-score", "setting": "38.3 µg/ml, genetic background: Δrob", "result": "0.493 ± 0.39"}, {"measurement": "promoter activity interaction Z-score", "setting": "38.3 µg/ml, genetic background: ΔsoxS", "result": "0.161 ± 0.086"}, {"measurement": "promoter activity interaction Z-score", "setting": "76.6 µg/ml, genetic background: wild type", "result": "-0.0573 ± 0.025"}, {"measurement": "promoter activity interaction Z-score", "setting": "76.6 µg/ml, genetic background: ΔmarA", "result": "-0.242 ± 0.12"}, {"measurement": "promoter activity interaction Z-score", "setting": "76.6 µg/ml, genetic background: Δrob", "result": "0.384 ± 0.31"}, {"measurement": "promoter activity interaction Z-score", "setting": "76.6 µg/ml, genetic background: ΔsoxS", "result": "-0.0494 ± 0.21"}, {"measurement": "promoter activity interaction Z-score", "setting": "153.1 µg/ml, genetic background: wild type", "result": "0.642 ± 0.055"}, {"measurement": "promoter activity interaction Z-score", "setting": "153.1 µg/ml, genetic background: ΔmarA", "result": "0.698 ± 0.021"}, {"measurement": "promoter activity interaction Z-score", "setting": "153.1 µg/ml, genetic background: Δrob", "result": "0.956 ± 0.3"}, {"measurement": "promoter activity interaction Z-score", "setting": "153.1 µg/ml, genetic background: ΔsoxS", "result": "0.968 ± 0.13"}]}]}
